Experimental data: PubChem BioAssay (NCI)
This is part of a sample that, as a whole, favours compounds with a hit. Of some 83,000 tested, about 20% had one in any assay.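 Cell lines were cultured in 96-well plates, exposed to a single compound concentration, and assessed for percent growth 48 hours later.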 Unmarked numbers belong to inactive results. The source made the active and inactive calls. The calls were made as follows: active = growth percent below 10; inactive = the rest.

Each molecule was assayed on MALME-3M melanoma (assay: NCI-60 one-dose screen, 48 h (100 = growth as untreated, 0 = no growth, -100 = all killed)). Details: 10 µM unless noted.
`N#C/C(=C1C=C/C(=N/O)C(Cl)=C/1)c1ccc(Cl)cc1` was tested, and the growth was 112%.
Work on `c1coc(CNc2ccnc(Nc3ccc(OCCN4CCCCC4)cc3)n2)c1` yielded a growth of 110%.
For `C=C1CCC2C(C)(CO)C(O)CCC2(C)C1C/C=C1/C(=O)OCC1O/C=C/c1ccccc1` (stereo unspecified), the growth was 105%.
`C=C(C)[C@@H]1CC[C@]2(C(=O)N3CCNCC3)CC[C@]3(C)[C@H](CC[C@@H]4[C@@]5(C)C/C(=C/c6ccncc6)C(=O)C(C)(C)[C@@H]5CC[C@]43C)[C@@H]12` was tested, and the growth was 114%.
In the case of `CCOC(=O)C1C(=O)C=C(c2ccc(OC)cc2)CC1c1sc(N(C)Cc2ccccc2)nc1Cl` (stereo unspecified), the growth is reported as 93.4%.
With `COc1cc(/C=C/C(=O)/C=C/c2cc(OC)c3c(c2)OCO3)cc2c1OCO2` the growth was 98.2%.
Work on `C[n+]1c(/C=C/c2c(O)ccc3ccccc23)ccc2ccccc21` yielded a growth of 40.4%.
In the case of `CCN(CC)CCC(CNc1c2ccc(Cl)cc2nc2ccc(OC)cc12)c1ccccc1` (stereo unspecified), the growth is reported as -85.1% (active).
With `C=C1CC2(OC1=O)C(=O)N(CCCN1C(=O)C3(CC(=C)C(=O)O3)c3ccccc31)c1ccccc12` (stereo unspecified) the growth was -48.5% (active).
With `CN(CCCCCl)P(=O)(OCc1ccc([N+](=O)[O-])o1)C(F)(F)C[C@H](NC(=O)CNC(=O)c1ccc(N=[N+]=[N-])cc1)C(=O)NCCc1ccc(O)cc1` (stereo partly specified) the growth was 79.6%.
With `COc1ccc(C(=O)N2NC(=O)/C(=C/c3ccc(Br)cc3)N=C2c2ccccc2)cc1` the growth was 90.3%.
Work on `N#Cc1c(-c2ccccc2)cc(-c2ccccc2)n(CC(=O)NO)c1=O` yielded a growth of 66%.
Work on `COc1ccc(Nc2ncccc2C(=O)NCc2cn(Cc3cccc(Oc4ccccc4)c3)nn2)c(OC)c1` yielded a growth of 46.4%.
`N/C(=N\S(=O)(=O)c1ccccc1)Nc1nc2ccccc2s1` showed a growth of 105%.
In the case of `O=S(=O)(NCCCNc1nccc(-n2ccc3cccnc32)n1)c1cccc(C(F)(F)F)c1`, the growth is reported as 112%.
`COc1cc(NC(N)=NCCC(C)(C)Oc2ccc(C(F)(F)F)cc2)ncc1C#N` was tested, and the growth was -81.2% (active).
For `COc1ccc2c(c1)[nH]c(=O)c1c3cc(OC)ccc3cn21`, the growth was 60.4%.
With `FC(F)(F)c1cccc(-c2cn3c(ccc4ccccc43)n2)c1` the growth was 102%.
Work on `COc1ccc(CN2CCc3c(Sc4ccccc4)nc(N)nc3C2=O)c(OC)c1` yielded a growth of 38.9%.
For `COc1ccc(Nc2ncccc2C(=O)NCc2cn(Cc3cccc(Oc4ccccc4)c3)nn2)cc1`, the growth was 41.4%.
With `CCN(CC)CCC(CNc1ccnc2cc(Cl)ccc12)c1ccc(Cl)cc1` (stereo unspecified) the growth was -83.1% (active).
Molecule `Cc1ccc(S(=O)(=O)C2=C3C(=C(c4ccccc4)c4ccccc43)CN(S(=O)(=O)c3ccc(C)cc3)C2)cc1` has a growth of 72%.
In the case of `O=C1C(Cl)=C(Nc2ccccn2)C(=O)c2ccccc21`, the growth is reported as -16.4% (active).
With `COc1cc(/C=C/C(=O)N2CCN(C(=O)/C=C/c3cc(OC)c(OC)c(OC)c3)CC2)cc(OC)c1OC` the growth was 127%.
For `c1ccc(-c2nnc(-c3ccccn3)s2)nc1`, the growth was 86.3%.
Molecule `Cc1c(C(=O)/C=C/c2csc3ccccc23)[n+](=O)c2ccccc2n1[O-]` has a growth of 125%.
In the case of `O=C(NCCNc1nccc(-n2ccc3cccnc32)n1)c1ccc(C(F)(F)F)cc1`, the growth is reported as 108%.
Molecule `C=C(C)[C@@H]1C[C@@H]2Cc3cc(Cl)ccc3N1O2` has a growth of 91.4%.
For `O=S(=O)(CC(O)(c1ccccc1)c1ccccc1)CC(O)(c1ccccc1)c1ccccc1`, the growth was 61.8%.
In the case of `NC1=NC(SCc2ccccc2CCl)c2ncn(Cc3ccccc3CCl)c2N1` (stereo unspecified), the growth is reported as 19.4%.
`C=C[C@@H]1C[C@@H]2Cc3c(C)cc(C)cc3N1O2` was tested, and the growth was 77%.
For `COc1cc(/C=N\NC(=O)CN2CCN(c3cc4c(cc3F)c(=O)c(C(=O)N/N=C/c3cc(OC)c(OC)c(OC)c3)cn4C3CC3)CC2)cc(OC)c1OC`, the growth was -15.8% (active).
`Fc1ccc(-c2nc(-c3nc4ncccc4[nH]3)cc3c2[nH]c2ccccc23)cc1F` showed a growth of 78.5%.
In the case of `COc1cc(-c2nc(-c3nc4ccc(Cl)cc4[nH]3)cc3c2[nH]c2ccccc23)cc(OC)c1OC`, the growth is reported as 92.7%.
Work on `C=C(C)[C@@H]1C[C@@H]2Cc3ccc(Cl)c(C)c3N1O2` yielded a growth of 120%.
`CCCCCCCCC(C)OC(=O)c1nn(C(C)=O)c2ccccc12` (stereo unspecified) was tested, and the growth was 106%.
